Compound activity from PubChem BioAssay.
HIV RNase H inh-1 – HIV-1 RT RNase H inhibitors, primary screen, biochemical, fluorescence | Gag-Pol polyprotein (Human immunodeficiency virus type 1 group M subtype B (isolate … | RT-RNase H RNA/DNA duplex cleavage | inhibition, % at 10 µM | actives 1.9% (n = 65,000); in the data active = inhibition above about 50%
RmlC RmlD mix – RmlC and RmlD coupled enzyme inhibitors, primary screen, biochemical, 384-well, compound mixtures, retest; RmlC/RmlD coupled enzyme inhibition, 384-well mixture HTS; inhibition, % at 5.5 µM; actives 0.39% (n = 110,000); in the data active = inhibition above about 30%, passing the limit was not always enough; inconclusive = no clear call, values can overlap the other calls
HIV RNase H inh-2 – HIV-1 RT RNase H inhibitors, retest, confirmation, biochemical; AID 651, 2007; actives 39% (n = 1,000); shares compounds with HIV RNase H inh-1; Recombinant RT RNase H, fluorescent RNA/DNA duplex cleavage; inhibition, % at 10 µM; in the data active = inhibition above about 48%; inconclusive = no clear call, values can overlap the other calls
The depositor's hits bear a star; u = inconclusive; x = no result shown. Many of the other results were omitted from the sample, so hits are more common in it than they were.

SMILES | HIV RNase H inh-1 | RmlC RmlD mix | HIV RNase H inh-2
CC1CCN(S(=O)(=O)c2ccc(NC(=O)Cn3nnc(-c4ccccc4F)n3)cc2)CC1 | 69.4* | 6.4 | 39.0
CC1CC(C)CN(c2nc3c(c(=O)[nH]c(=O)n3C)n2CCSc2nc3ccccc3o2)C1 (stereo not given) | -3.1 | x | x
CCOc1ccccc1Oc1c(C)oc2cc(OC(=O)c3ccco3)ccc2c1=O | x | 22.8 | x
CCOC(=O)C1C(=O)NC(SCC(N)=O)=C(C#N)C1c1ccccc1OCC (stereo not given) | 66.2* | -10.2 | -1.3
O=C1N=C(N2CCOCC2)S/C1=C1\C(=O)N(Cc2ccccc2)c2ccc(Br)cc21 | 11.9 | x | x
Nc1c(C(=O)N2CCCCC2)sc(=S)n1-c1ccccc1 | 96.8* | -0.5 | 77.4*
Cc1oc(C(=O)O)cc1CSCc1ccoc1C(=O)O | 24.0 | 4.6 | x
Cc1cc(C)c(C(=O)C2OC(=O)C(C)(C)C(=O)C2(C)C)c(C)c1 (stereo not given) | x | 7.7 | x
CCOC(=O)c1cc2c(=O)n3ccccc3nc2n(Cc2ccccc2Cl)c1=N | -6.1 | x | x
CC(NC(=O)CNC(=O)OCc1ccccc1)C(=O)N1CC(O)CC1C(=O)OCc1ccccc1 (stereo not given) | 65.8* | 1.2 | 38.5
COc1ccc(OC)c(C2CC(=O)N3CN(c4ccccc4F)CSC3=C2C#N)c1 (stereo not given) | 26.9 | 5.2 | x
CCC1=C(OC(=O)N(CC)CC)N2C(=O)OC(=NCCc3c[nH]c4ccccc34)[C@]2(Cc2ccccc2)[C@H]2C1=CC[C@H]1C(=O)N(CC)C(=O)[C@H]12 | x | -6.9 | x
O=C(NCCN1CCOCC1)c1cc2sccc2n1Cc1ccc(Cl)cc1 | -4.4 | -15.9 | x
N#CC1=C2SCN(c3ccccc3)CN2C(=O)CC1c1ccccc1Cl (stereo not given) | 67.4* | 5.6 | 26.0
CSc1nc(N(CCO)CCO)c2sc3nc(-c4ccco4)c4c(c3c2n1)CCC4 | 56.4* | -9.0 | 16.1
COc1ccc(/C(O)=C2\C(=O)C(=O)N(c3cc(C)on3)C2c2ccccc2OC)cc1 (stereo not given) | 7.9 | 0.2 | x
Cc1sc2nc(C(C)Nc3ccccc3N3CCOCC3)[nH]c(=O)c2c1C (stereo not given) | 65.0* | -15.1 | 78.3*
CC(C)c1ccc(C2CC(=O)N3CN(C)CSC3=C2C#N)cc1 (stereo not given) | 72.9* | -2.5 | 65.3*
COc1ccc(Cn2nnnc2C(c2cccs2)N2CCN(c3ccccc3)CC2)cc1 (stereo not given) | 8.9 | -8.9 | x
CCOC(=O)CSc1nc2c(c(=O)[nH]c(=O)n2C)n1CCc1ccccc1 | -2.2 | 10.2 | x
CO/N=C(\C(=O)N[C@@H]1C(=O)N2C(C(=O)O)=C(COC(N)=O)CS[C@H]12)c1ccco1 | 12.6 | 4.2 | x
O=C(Nc1ccc(N2CCOCC2)cc1)c1ccc2nc(-c3ccco3)c(-c3ccco3)nc2c1 | 91.5* | 0.4 | 63.4*
CC(C)OC(=O)c1c(N)n(Cc2ccco2)c2nc3ccccc3nc12 | 8.7 | 33.9 | x
O=S(=O)(/N=C/c1c(O)ccc2ccccc12)c1cccs1 | x | 4.2 | x
CCOC(=O)c1sc(NC(=O)CSc2nc3c(cc2C#N)CCCCCC3)c(C#N)c1C | 72.9* | 15.6 | u
SMILES | HIV RNase H inh-1 | RmlC RmlD mix | HIV RNase H inh-2
COc1ccc(S(=O)(=O)N(C)CC(=O)NC2CC2)cc1 | -8.6 | -15.3 | x
CC(=O)Nc1nnc(S(N)(=O)=O)s1 | -6.9 | -16.3 | x
CCn1c(CNC(=O)Cc2ccc(OC)cc2)nnc1SCC(=O)Nc1nccs1 | 3.1 | -5.3 | x
COc1ccc(OC)c(C2CC(=O)N3CN(c4ccc(C)c(Cl)c4)CSC3=C2C#N)c1 (stereo not given) | -5.5 | 7.0 | x
COc1ccc([C@H]2/C=C\CN(C(=O)[C@H](Cc3ccccc3)NC(=O)OCC3c4ccccc4-c4ccccc43)CC(=O)N2Cc2ccc(F)cc2)cc1 | x | -11.1 | x
Cc1ccc(-n2c(SCC(=O)Nc3ccc4c(c3)OCO4)nnc2-c2cccs2)cc1 | 65.1* | 5.0 | 29.5
Cc1cc(C)c2cc(C#N)c(SCC(=O)NCc3ccco3)nc2c1 | 72.0* | x | 35.2
O=C(CSc1nnc(Nc2ccccc2F)s1)NCc1ccco1 | 33.3 | -7.8 | x
C1=CC2c3ccccc3NC(c3ccncc3)C2C1 (stereo not given) | 2.8 | -7.0 | x
O=C(NCc1ccccc1)C1=C[C@H](C2CC2)C[C@H](OCCCCO)O1 | x | 9.2 | x
Cc1ccc(C)c(NC(=O)CSc2nc3c(c(=O)n2C)SC(C)C3)c1 (stereo not given) | -19.0 | 6.8 | x
CC(C)(C)c1ccc(O)c(N)c1 | 86.1* | 3.8 | u
O=S(Cc1cc(Oc2ccccc2)nc(-c2ccccc2)n1)c1ccccc1 (stereo not given) | x | -2.3 | x
CCC(C)c1ccc(O)c(N)c1 (stereo not given) | 60.0* | -19.0 | 3.7
C=CCNC(=O)c1onc(CSc2cccc(C)c2)c1C(=O)O | x | -5.4 | x
CCOC(=O)N1CCC(N2Cc3cccc(C(=O)NCc4ccc(OC)cc4)c3C2=O)CC1 | 73.2* | x | 44.5
Cn1c(=O)n(-c2cccc(Cl)c2)c(=O)n1C | -11.3 | -16.1 | x
O=C(NCCCN1CCN(c2cccc(Cl)c2)CC1)c1nc(-c2ccncc2)no1 | 0.1 | 0.5 | x
N#CC1=C2SCN(c3ccccc3)CN2C(=O)CC1c1c(Cl)cccc1Cl (stereo not given) | 38.2 | -9.7 | x
CC1=CC2=NC(=O)CC(C)(C(=O)N(CC(=O)NC(C)(C)C)Cc3cccs3)N2C=C1 (stereo not given) | x | -4.2 | x
Cn1ncc(N=Cc2ccc([N+](=O)[O-])cc2)c1C(=O)N1CCOCC1 | x | -12.1 | x
CCOc1cccc2cc(-c3csc(NC(=O)CCC(=O)N4CCN(C)CC4)n3)c(=O)oc12 | -1.7 | x | x
COc1ccc(-n2nnnc2S(=O)(=O)CC(=O)N2CCCCC2)cc1 | 29.3 | -7.4 | x
COCc1n[nH]c(=S)n1-c1cccc2ccccc12 | 4.1 | 2.4 | x
CCN(CC(=O)Nc1cccc(OC)c1)C(=O)c1ccc(C)s1 | x | 4.9 | x
SMILES | HIV RNase H inh-1 | RmlC RmlD mix | HIV RNase H inh-2
Cc1cc(=O)oc2c(CN3CCN(C)CC3)c(O)c(Cl)cc12 | 2.8 | x | x
CCC(C)c1ccc(OCCCCN2CCOCC2)cc1 (stereo not given) | x | 0.5 | x
COc1cccc(C=Nc2ccc3c(c2)OCCO3)c1O | -2.1 | x | x
Cc1c(NC(=O)CCc2ccc(S(=O)(=O)N3CCOCC3)cc2)c(=O)n(-c2ccccc2)n1C | 1.7 | x | x
CCc1c(C)sc(NC(=O)Cn2nc(C(F)(F)F)c3c2CCCC3)c1C#N | x | 10.6 | x
O=C(O)/C=C/c1ccc(O)c(O)c1 | 73.6* | 11.9 | 75.8*
CCCCN(CC)C(=O)C1CCC(=O)N(c2ccc(OC)cc2)C1c1ccc(OC)c(OC)c1 (stereo not given) | -4.5 | x | x
CN(C)S(=O)(=O)c1ccc(S(=O)(=O)Nc2ccc3c(c2)oc2ccccc23)cc1 | -3.5 | 6.3 | x
CCOC(=O)c1sc2nc(C(C)C)c3c(c2c1N)CC(C)(C)OC3 | x | 18.6 | x
CC(=O)c1ccc(NC(=O)c2ccc3nc(-c4ccco4)c(-c4ccco4)nc3c2)cc1 | x | 5.8 | x
C=CCn1c(Cc2cccs2)nnc1SCC(=O)Nc1cccc(OC)c1 | 72.9* | 29.6 | 42.3
Cc1sc(-n2c(C)cc(/C=N/n3cnnc3)c2C)c(C#N)c1C | 78.2* | 1.4 | 69.4*
CCOC(=O)c1cc2sc(C)cc2n1CC(=O)Nc1ccc2c(c1)OCCO2 | 58.0* | 5.0 | u
COc1ccc(N2C(=O)C(Cl)=C(N3CCCC(C)C3)C2=O)cc1 (stereo not given) | x | -10.2 | x
N#CC1=C(N)N2C(=C(C#N)C1c1ccccc1)Sc1ccccc12 (stereo not given) | 1.8 | -7.7 | x
